# Experimental data as given in ChEMBL document CHEMBL3433997, “St. Jude Leishmania screening dataset” (2016).
# Values joined by “and” are separate entries in the source; they are usually repeats but may differ in a detail not shown here. Equal values may be shown once.
# Target: Solute carrier family 2, facilitated glucose transporter member 1 (Homo sapiens) (UniProt P11166)
# Assay: ST_JUDE_LEISH: Cytotoxicity at 2uM final concentration against transgenic Leishmania Mexicana promastigotes LmGLUT1 that are glucose transport deficient and complemented with the human glucose transporter GLUT1. Activity is measured by DNA content using SYBR green in vitro
# Assay type: functional
# Chain of Solute carrier family 2, facilitated glucose transporter member 1 (Homo sapiens) (P11166 whole entry): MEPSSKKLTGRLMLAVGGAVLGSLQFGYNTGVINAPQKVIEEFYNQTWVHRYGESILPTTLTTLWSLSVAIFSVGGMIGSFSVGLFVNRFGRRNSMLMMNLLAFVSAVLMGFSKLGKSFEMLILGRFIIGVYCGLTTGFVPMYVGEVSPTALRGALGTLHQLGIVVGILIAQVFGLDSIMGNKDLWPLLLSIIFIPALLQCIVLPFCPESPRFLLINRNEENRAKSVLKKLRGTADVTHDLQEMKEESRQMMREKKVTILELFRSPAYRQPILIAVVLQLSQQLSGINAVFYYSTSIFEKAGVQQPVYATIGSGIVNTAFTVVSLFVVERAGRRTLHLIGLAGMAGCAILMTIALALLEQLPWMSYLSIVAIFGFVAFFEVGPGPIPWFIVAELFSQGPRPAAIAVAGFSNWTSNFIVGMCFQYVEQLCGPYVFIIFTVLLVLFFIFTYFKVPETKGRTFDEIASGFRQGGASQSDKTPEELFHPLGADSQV
row,SMILES,inhibition
1,Nc1cccc(CNCc2cccc(-c3ccc(-c4nc5ccccc5[nH]4)cc3)c2)c1,-1.29%
2,O=[N+]([O-])c1ccc(-n2nc(Cc3ccccc3)n(Cc3cccc(F)c3)c2=S)c(C(F)(F)F)c1,2.84%
3,OCC(c1ccccc1)n1c(COc2ccc(Cl)cc2)nc2c(OCCCN3CCCCC3)cccc21 (stereo not given),12.9%
4,c1ccc2[nH]c(-c3ccc(-c4ccc(CN5CCC(N6CCCCC6)CC5)cc4)s3)nc2c1,0.72%
5,CC(=O)Nc1cccc(NC(=O)CSc2ccc(-c3nc4ccccc4[nH]3)cn2)c1,0.84%
6,O=C(Nc1ccc(F)c(Cl)c1)c1cc([N+](=O)[O-])cc2cn[nH]c12,-0.64%
7,Cc1nnc(N2C(=N)SC(=Cc3ccc(-c4ccc(OC(F)(F)F)cc4)o3)C2=O)s1,4.77%
8,O=C(Nc1cccc(-c2ccc(-c3nc4cc(F)ccc4[nH]3)cc2)c1)c1cccnc1,7.59%
9,O=C(NCCN1CCCC1)c1cccc(-c2ccc(-c3nc4cc(F)ccc4[nH]3)s2)c1,2.21%
10,Cc1n[nH]c2ccc(-c3ccc4nccc(N5CCC(N)CC5)c4c3)cc12,-2.13%
11,CCOC(=O)C1=C(C)NC2=C(C(=O)CC(C)(C)C2)C1c1ccc(Br)cc1 (stereo not given),1.77%
12,CC1(C)NC(N)=NC(=N)N1OCCSc1ccccc1,2.9%
13,Cc1cc([N+](=O)[O-])ccc1NC(=O)Nc1cccc(C(F)(F)F)c1,5.58%
14,Fc1ccc(Nc2ccnc3cc(-c4cccc(CN5CCCCC5)c4)ccc23)c(Cl)c1,4.23%
15,O=c1c2ccccc2[nH]c2nc3ccccc3c(Nc3ccccc3)c12,10.2%
16,Cc1cccc2nc(-c3ccc(-c4ccc(CNCc5ccc(CN)cc5)cc4)cc3)[nH]c12,7.89%
17,COc1ccc2nc(N=C3NC4(c5ccccc5)NC(=Nc5nc6ccc(OC)cc6[nH]5)NC4(c4ccccc4)N3)[nH]c2c1 (stereo not given),-1.9%
18,COc1ccccc1/C=C/C(=O)N(C)C1CCN(CCCCCNC(=O)/C=C/c2ccc(Cl)c(Cl)c2)C1 (stereo not given),1.67%
19,COc1ccc2nc3cc(Cl)ccc3c(NCCCO)c2c1,0.97%
20,FC(F)(F)c1cc(Nc2ncnc3ccc(Br)cc23)ccc1OCc1ccccc1,6.39%

row,SMILES,inhibition
1,ON=C1CCc2cc(-c3nc(-c4ccc(OCCN5CCCCC5)cc4)[nH]c3-c3ccncc3)ccc21,-1.78%
2,C=C[C@H]1CN(CCCCCCC)CC[C@H]1CC(O)Cc1ccnc2cc(O)c(OC)cc12 (stereo not given in full),-1.66%
3,Cc1ccc(NC(=O)c2ccc3ncccc3c2)cc1OC1CCN(CCC(C)C)CC1,3.07%
4,CCC(ON1C(N)=NC(N)=NC1(C)C)c1ccccc1 (stereo not given),-1.61%
5,Cc1c(C(=O)NCc2ccncc2)sc2nc(-c3cccc([N+](=O)[O-])c3)cn12,0.53%
6,CCCCCCN1CCCN(Cc2ccc(C(=O)Nc3ccc(C)c(F)c3)cc2)CC1,11.8%
7,CCN1CCC(N(Cc2ccc(-c3ccc(C(F)(F)F)cc3)cc2)C(=O)Cn2c(CCc3cccc(F)c3F)cc(=O)c3ccc(OCc4ccccc4)cc32)CC1,3.79%
8,COc1ccc2ncc(F)c(CCN3CC(O)C(CNCc4nc5c(cc4Cl)OCC(=O)N5)C3)c2n1 (stereo not given),0.46% and 5.05% and 0.19%
9,COc1ccc(N2CCN(CCCCNC(=O)c3ccc(NC(=O)c4ccc(C(F)(F)F)cc4)cc3)CC2)c(OC)c1,9%
10,O=C(Nc1ccc(N2CCN(Cc3c[nH]c4cc(F)ccc34)CC2)cc1)c1ccccc1-c1ccc(C(F)(F)F)cc1,7.38%
11,Cc1cc(=NN=Cc2ccccc2F)c2ccccc2[nH]1,1.11%
12,COc1ccc(CN2CCC(CNCCc3ccccc3Oc3ccccc3)CC2)cc1,-1.06%
13,CCCc1ccc(S(=O)(=O)NC2CCN(c3ccnc(Nc4ccc(OC)cc4)n3)C2)cc1 (stereo not given),8.11%
14,Cc1ccc(-c2ccc(NC(=O)N3CCc4cc(Br)c(N5CCN(C)CC5)cc43)cc2)cn1,2.03%
15,Cc1[nH]c(C)c(-c2ccc(-c3ccccc3F)nc2)c(=O)c1Br,2.19%
16,c1nc(CCNc2nc(Nc3ccc4c(c3)OCO4)nc(NC3CCCC3)n2)c[nH]1,1.6%
17,CC(C)CCNC(=O)C1Cc2c([nH]c3ccc(Br)cc23)C2(CCN(CCc3ccccc3)CC2)N1 (stereo not given),1.72%
18,Cn1cccc1C(=O)C(=O)Nc1ccc(-c2ccc(-c3nc4cc(F)ccc4[nH]3)cc2)cc1,8.15%
19,CN(C)CCCN(C)c1cccc2c1nc(-c1cccnc1)n2CCNCc1ccccc1,6.47%
20,CN(C(=O)Nc1ccc(F)cc1)C1CCN(CCCCCNC(=O)/C=C/c2ccc(Cl)c(Cl)c2)CC1,1%
